The results in this text go back to PubChem BioAssay (EPA / NIEHS).

Structures are written as SMILES. Results filed as inconclusive are left out. Activity calls are given as the source filed them. The calls were made as follows, unless noted: active = hit-call score of the fitted dose curve at least 0.9, where 1 is the maximum; inactive = score below 0.9.

Experiment [1] can be described thus: CCTE_Mundy_HCI_Cortical_Synap_Neur_Matur_BPCount: CCTE's Synaptogenesis and Neurite Maturation Assay in rat cortical cells for Branch Point Count, Mundy Lab (AID 2284211). The gist of the method: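 Rat primary cortical cultures, AraC added DIV 5; chemicals dosed DIV 7 through DIV 12. Fixed cells stained for MAP2, synaptophysin and Hoechst; neurite branch points counted by automated high-content imaging, fitted relative to DMSO.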

Experiment [2] can be described thus: CCTE_Mundy_HCI_Cortical_NOG_NeuriteCount: CCTE's Neurite Outgrowth Assay in rat cortical cells for Neurite Count, Mundy Lab (AID 2284212).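 Also: cells fixed about two days after chemical exposure began.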 The gist of the method: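 Neurite number per cell from high-content imaging of betaIII-tubulin immunostaining, with Hoechst nuclear counterstain.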
A short description of experiment [3]: CCTE_Mundy_HCI_Cortical_NOG_NeuriteLength: CCTE's Neurite Outgrowth Assay in rat cortical cells for Neurite Length, Mundy Lab (AID 2284213).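 As to AC50: neurites imaged about 48 to 50 h after chemical exposure began.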 The gist of the method:
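Neurite length was read by high-content imaging of βIII-tubulin-labelled neurites in rat primary cortical cultures. Activity was fitted relative to DMSO.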

Experiment [4] can be described thus: CCTE_Mundy_HCI_Cortical_Synap_Neur_Matur_NeuriteLength: CCTE's Synaptogenesis and Neurite Maturation Assay in rat cortical cells for Neurite Length, Mundy Lab (AID 2284214). An outline of the steps: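 Rat cortical neurons, AraC at DIV 5; compound + media change DIV 7, end DIV 12 (288.33 h). Fix, MAP2/synaptophysin/Hoechst immunostain, automated HCI of neurite length vs DMSO.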

A short description of experiment [5]: CCTE_Mundy_HCI_Cortical_Synap_Neur_Matur_NeuriteSpotCountPerNeuron: CCTE's Synaptogenesis and Neurite Maturation Assay in rat cortical cells for Neurite Spot Count per Neuron Count, Mundy Lab (AID 2284215). The gist of the method: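 High-content imaging counts synaptophysin puncta along MAP2-labelled neurites per neuron after chemical exposure of rat cortical cells from DIV 7 to termination at DIV 12 (AraC added DIV 5). Loss of signal relative to DMSO.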

Experiment [6] in a line: CCTE_Mundy_HCI_Cortical_Synap_Neur_Matur_SynapseCount: CCTE's Synaptogenesis and Neurite Maturation Assay in rat cortical cells for Synapse Count, Mundy Lab (AID 2284218). The gist of the method: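 Primary rat cortical culture; AraC DIV 5 to arrest glia; compound + media change DIV 7; terminated DIV 12. PFA/Hoechst fix, anti-MAP2 + anti-synaptophysin immunostain; HCI synapse count/neuron; DMSO = baseline.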

The nature of experiment [7]: CCTE_Mundy_HCI_Cortical_Synap_Neur_Matur_NeuriteCount: CCTE's Synaptogenesis and Neurite Maturation Assay in rat cortical cells for Neurite Count, Mundy Lab (AID 2284222).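 As to outcome: exposure from day 7 to day 12 in vitro with readout at day 12.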 An outline of the steps:
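Chemical exposure runs DIV 7–12 in rat cortical cultures, glia suppressed by AraC at DIV 5; measurement is at DIV 12. Imaging-derived neurite counts are fitted against DMSO baseline.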

Experiment [8] is described as follows: CCTE_Mundy_HCI_hN2_NOG_NeuriteCount: CCTE's Neurite Outgrowth Assay in human hN2 cells for Neurite Count, Mundy Lab (AID 2284219; active = hit-call score of the fitted dose curve at least 0.9, where 1 is the maximum). An outline of the steps: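 In this morphology assay, hNP1-derived neurons received test chemical 2 h post-plating and were fixed two days later in warm paraformaldehyde/sucrose containing Hoechst 33342. Neurites, labelled by rabbit anti-βIII-tubulin (1:800) and Alexa Fluor-488 (1:500), were counted automatically.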

Experiment [9] is described as follows: CCTE_Mundy_HCI_hN2_NOG_NeuriteLength: CCTE's Neurite Outgrowth Assay in human hN2 cells for Neurite Length, Mundy Lab (AID 2284220; active = hit-call score of the fitted dose curve at least 0.9, where 1 is the maximum). The gist of the method: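 Using βIII-tubulin immunofluorescence and Hoechst nuclear counterstain, this component quantifies neurite length in hNP1-derived neurons.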
A short description of experiment [10]: CCTE_Mundy_HCI_hN2_NOG_NeuronCount: CCTE's Neurite Outgrowth Assay in human hN2 cells for Neuron Count, Mundy Lab (AID 2284221; active = hit-call score of the fitted dose curve at least 0.9, where 1 is the maximum). The gist of the method: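 Read-out is the number of betaIII-tubulin-positive neurons imaged by automated high-content analysis, with DMSO as negative control.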

`Cc1cc(C(F)(C(F)(F)F)C(F)(F)F)ccc1NC(=O)c1cccc(I)c1C(=O)NC(C)(C)CS(C)(=O)=O`: the call in experiment [1], in experiment [2], in [3], in experiment [4], in experiment [5] and in experiment [6] was inactive. Also, the molecule was classed as inactive in experiment [7].
For the molecule `CS(=O)(=O)c1ccc(C(=O)C2C(=O)CCCC2=O)c(Cl)c1COCC(F)(F)F`, the molecule was classed as inactive in experiment [1], in experiment [2], in experiment [3], in experiment [4], in [5] and in experiment [6]. Further, the outcome in experiment [7] was inactive.
`CC1(C)[C@H](C(=O)O[C@H](C#N)c2cccc(Oc3ccccc3)c2)[C@@H]1/C=C(\Cl)C(F)(F)F`: the AC50 (usually the midpoint of the concentration-response curve, whichever way the signal moves) is 2.28 µM (active) in [1]; 19.9 µM (active) in experiment [2]; 19.5 µM (active) in experiment [3]; 2.35 µM (active) in [4]; 2.16 µM (active) in [5]; 2.13 µM (active) in [6]. Also, in experiment [7], the AC50 is 3.48 µM (active).
With `CNC(=O)CSP(=O)(OC)OC`, the outcome in experiment [1], in experiment [2], in experiment [3], in experiment [4], in experiment [5] and in experiment [6] was inactive. Besides, the outcome in experiment [8], in experiment [9] and in experiment [7] was inactive.
As for `Cc1ccccc1OP(=O)(Oc1ccccc1C)Oc1ccccc1C`, the AC50 in experiment [1] is 26.4 µM (active); in experiment [2] it was 19.2 µM (active); in [3], 19.6 µM (active); in experiment [4], 3.54 µM (active); in experiment [5] it was 3.81 µM (active); in experiment [6], 3.85 µM (active). For the same molecule, the outcome in experiment [7] was inactive.
Turning to `CCOCn1c(-c2ccc(Cl)cc2)c(C#N)c(Br)c1C(F)(F)F`, the AC50 was 13.1 µM (active) in experiment [1]; 23.2 µM (active) in [2]; 22.4 µM (active) in [3]; 15.5 µM (active) in experiment [4]; 13.5 µM (active) in experiment [5]; 13.5 µM (active) in experiment [6]. For the same molecule, in [7], the AC50 is 16.4 µM (active).
As to `CC(C)[C@@H](Nc1ccc(C(F)(F)F)cc1Cl)C(=O)OC(C#N)c1cccc(Oc2ccccc2)c1` (stereo partly drawn), the molecule was called inactive in experiment [1], in experiment [2], in experiment [3], in experiment [4], in experiment [6] and in experiment [7]. In addition, the AC50 in experiment [5] is 4.59 µM (active).
As to `OC(Cc1ccccc1Cl)(Cn1[nH]cnc1=S)C1(Cl)CC1` (stereo not drawn), the AC50 in experiment [1] is 50 µM (active); in [4], 42.7 µM (active); in [5], 50 µM (active); in experiment [6], 50 µM (active); in experiment [7], 50 µM (active). The outcome in experiment [2] and in [3] was inactive.
Consider `NC(=O)c1ccc(N)nc1`, for which the AC50 in experiment [1] was 9.07 µM (active); in experiment [2], 14.5 µM (active); in experiment [3] it was 14 µM (active); in [4], 9.47 µM (active); in [5] it was 9.32 µM (active); in [6], 9.12 µM (active). Also, the figures for the AC50 in experiment [10] and in experiment [7] were 0.000862 µM (active) and 18.7 µM (active), respectively. Also, the outcome in [8] and in experiment [9] was inactive.
